# About 79,000 compounds went through this panel and 15% of them were active in at least one assay; those are over-represented in the sample as a whole. Unmarked numbers belong to inactive results. The source made the active and inactive calls. No stated cut-off is given here; in the data, active means growth inhibition above about 70%; inactive means the rest.
# How the values were obtained:
# [1] = NCI Yeast Anticancer Drug Screen. Data for the rad50 strain (AID 155);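 further: 0% = growth of vehicle-only cultures of the same strain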; details: S. cerevisiae rad50 strain growth inhibition, stronger effect = higher value
# How it was run: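 Inhibition values express reduced yeast growth in compound-treated cultures relative to vehicle-treated controls.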
# [2] = NCI Yeast Anticancer Drug Screen. Data for the mec2-1 strain (AID 157); details: S. cerevisiae mec2-1 strain, stronger effect = higher value
# How it was run: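 Yeast mec2-1 mutant treated with compound. Readout: growth inhibition vs vehicle controls.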
# [3] = NCI Yeast Anticancer Drug Screen. Data for the sgs1 mgt1 strain (AID 161);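 further: 0% = growth of cultures given vehicle only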; details: S. cerevisiae sgs1 mgt1 strain, stronger effect = higher value
# How it was run: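 Test agents were incubated with a DNA-repair-mutant yeast strain. Growth was then read and compared against vehicle-treated controls.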
# [4] = NCI Yeast Anticancer Drug Screen. Data for the cln2 rad14 strain (AID 165);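 further: 0% = growth equal to vehicle treated cultures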; details: S. cerevisiae cln2 rad14 strain, stronger effect = higher value
# How it was run: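 cln2 rad14 yeast strain; compound exposure; growth inhibition read vs vehicle controls.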
# [5] = NCI Yeast Anticancer Drug Screen. Data for the bub3 strain (AID 167); details: S. cerevisiae bub3 mutant strain, stronger effect = higher value
# How it was run: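 Steps: expose the mutant yeast strain to compound; grow alongside vehicle-treated cultures; measure growth; express inhibition against the vehicle cultures.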
# [6] = NCI Yeast Anticancer Drug Screen. Data for the mlh1 rad18 strain (AID 175); details: S. cerevisiae mlh1 rad18 strain growth inhibition, stronger effect = higher value
# How it was run: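 Yeast w/ defined DNA-repair lesions; compound exposure; growth vs vehicle controls → % inhibition.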
# [7] = at 5.0 µM (retest, dose inferred, filed as 0.5)
# [8] = at 50.0 µM (retest, dose inferred, filed as 5.0)
Structure (SMILES),"growth inhibition [1, 7]","growth inhibition [1, 8]",growth inhibition ([1]; at 50.0 µM),"growth inhibition [2, 7]","growth inhibition [2, 8]",growth inhibition ([2]; at 50.0 µM),"growth inhibition [3, 7]","growth inhibition [3, 8]",growth inhibition ([3]; at 50.0 µM),"growth inhibition [4, 7]","growth inhibition [4, 8]",growth inhibition ([4]; at 50.0 µM),"growth inhibition [5, 7]","growth inhibition [5, 8]",growth inhibition ([5]; at 50.0 µM),"growth inhibition [6, 7]","growth inhibition [6, 8]",growth inhibition ([6]; at 50.0 µM)
OCCCNc1nc2c(Cl)cc(Cl)cc2c2ccccc12,16%,49%,50%,6%,28%,15.4%,8%,30%,72.7% (active),-6%,-16%,19.4%,-6%,-5%,76.2% (active),4%,30%,92.8% (active)
N=Nc1c(OC(=O)Nc2ccccc2)[nH]c2ccccc12,-3%,67%,8.65%,20%,63%,-6.3%,-1%,69%,13.8%,9%,40%,63.9%,1%,84% (active),31.9%,-3%,85% (active),71.5% (active)
CCCCCCCCCCCN1C(=O)c2ccccc2S1(=O)=O,-3%,78% (active),-22.4%,-2%,54%,0.5%,0%,80% (active),-11.4%,-14%,34%,58.8%,0%,79% (active),9.4%,0%,95% (active),32.4%
CCC(CO)Nc1nc2ccc(Br)cc2c2ccccc12 (configuration not stated),15%,82% (active),76% (active),4%,59%,49.5%,5%,95% (active),86% (active),0%,56%,66%,2%,84% (active),63.6%,8%,96% (active),93.9% (active)
CN1C(=O)C(C2C(=O)N(C)C(=O)N(C)C2=O)C(=O)N(C)C1=O,13%,-3%,2.95%,2%,0%,0.9%,0%,-11%,12.2%,2%,4%,39.4%,0%,-2%,-2.2%,1%,-2%,8.55%
CC(=O)NC1=C(Sc2ccc(C)cc2)C(=O)c2ccccc2C1=O,63%,98% (active),54.4%,96% (active),99% (active),10.1%,72% (active),95% (active),29.8%,35%,97% (active),-32.6%,67%,98% (active),42%,99% (active),99% (active),23.1%
CCN(CC)CCNC(=O)c1ccc(N=Cc2cc(Cl)cc(Cl)c2O)cc1,48%,49%,81.2% (active),32%,48%,91% (active),49%,97% (active),88.8% (active),24%,99% (active),84.8% (active),88% (active),97% (active),89.2% (active),46%,39%,85.7% (active)
Cc1cc(Cl)ccc1C(=O)c1ccc2ccccc2c1C(=O)O,8%,44%,84% (active),-15%,49%,82.5% (active),3%,54%,78% (active),-7%,65%,83.5% (active),-24%,87% (active),82.4% (active),-36%,52%,78.8% (active)
CCn1c2ccccc2c2ccc(N=Nc3ccc(N(C)C)cc3)cc21,34%,92% (active),77% (active),19%,94% (active),78.5% (active),6%,92% (active),79.5% (active),15%,84% (active),85.7% (active),10%,92% (active),82.3% (active),18%,93% (active),83.4% (active)
COc1ccc(NC(=O)CC(=O)n2nc(-c3ccccc3)c(N=Nc3ccc(C)cc3)c2-c2ccccc2)cc1,34%,34%,36.9%,28%,28%,5.95%,19%,19%,-6.65%,20%,20%,21%,27%,27%,35.1%,36%,36%,-3.75%
Cc1ccc(C)c(NC(=O)/C(=N\NC(N)=S)C(C#N)c2ccccc2)c1 (configuration not stated),5%,13%,-14.3%,6%,6%,12.8%,2%,12%,15.6%,-1%,-4%,28%,10%,2%,5.75%,1%,6%,69.2%
O=C1c2ccccc2C(=O)c2c1ccc(O)c2O.[Cu],87% (active),92% (active),98% (active),41%,95% (active),96.7% (active),99% (active),96% (active),96.9% (active),26%,91% (active),33.1%,86% (active),94% (active),93.6% (active),66%,94% (active),96.8% (active)
O=c1[nH]c(=O)c2n[nH]nc2[nH]1,6%,3%,0.45%,-1%,5%,-4.95%,1%,9%,33.4%,9%,8%,-42.5%,3%,3%,7.7%,3%,6%,24.1%
Cc1ccc(S(=O)(=O)/C=C2\COc3ccccc3C2=O)cc1,51%,99% (active),99.2% (active),65%,99% (active),99.7% (active),90% (active),100% (active),99.2% (active),44%,99% (active),99% (active),77% (active),99% (active),99.5% (active),79% (active),99% (active),99.5% (active)
O=c1[nH]n(CCc2ccccn2)c(=O)c(Cl)c1Cl,-5%,-5%,9.25%,-9%,-1%,1.95%,-3%,-26%,12.4%,2%,6%,-6.2%,2%,7%,-11.2%,-17%,13%,-17.2%
COC(=O)[C@H]1[C@@H](C(C)C)O[C@@H](C(C)C)O[C@H]1C(F)(F)F,-1%,2%,86.7% (active),-13%,-25%,92.5% (active),-14%,-10%,86.6% (active),-15%,1%,88.5% (active),-30%,1%,88.7% (active),-15%,-13%,84.4% (active)
CCCCCCCCCc1ccc(O)c(Cl)c1,-28%,94% (active),99.7% (active),-3%,90% (active),99.8% (active),-2%,99% (active),99.2% (active),-12%,97% (active),99.5% (active),-1%,86% (active),99.4% (active),-9%,99% (active),99.5% (active)
CCN(CC)CCCNc1nc(NCCCN(CC)CC)c2nc(-c3ccccc3)c(-c3ccccc3)nc2n1,-3%,93% (active),66.5%,2%,93% (active),61.4%,-2%,94% (active),63.8%,0%,47%,77.4% (active),-4%,92% (active),56.1%,-6%,94% (active),98.5% (active)
COC(=O)CC1C(=O)OCc2c1cc1n(c2=O)Cc2c-1nc1ccccc1c2OC (configuration not stated),15%,77% (active),94.4% (active),4%,15%,9.05%,-4%,-1%,10%,-12%,-7%,20.4%,-2%,11%,12.7%,7%,1%,51.2%

# Source: PubChem BioAssay (NCI)
